Out of some 47,000 compounds screened, about 95 (0.2%) were called active. Cut-off read from the data, not from the text of the source: active = inhibition above about 30%; inactive = the rest. Only a selection was taken, and actives are over-represented in it overall.
The compounds below were run against Ubiquitin carboxyl-terminal hydrolase isozyme L1 (Homo sapiens) (UniProt P09936) (assay: blocks human UCHL1 ubiquitin-rhodamine cleavage (AID 1645859)). Conditions: purified UCHL1, Ub-rhodamine cleavage fluorescence; at 20 µM; hits give high values.
Sequence of Ubiquitin carboxyl-terminal hydrolase isozyme L1 (Homo sapiens) (P09936 whole entry, looked up): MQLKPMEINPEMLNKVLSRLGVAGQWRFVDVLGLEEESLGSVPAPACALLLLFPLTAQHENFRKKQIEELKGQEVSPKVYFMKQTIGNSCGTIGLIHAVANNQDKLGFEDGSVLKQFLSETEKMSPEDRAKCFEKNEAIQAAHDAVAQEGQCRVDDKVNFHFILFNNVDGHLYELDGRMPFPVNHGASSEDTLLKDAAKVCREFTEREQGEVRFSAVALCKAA

inhibition, inactive:
O=C(C1CCN(c2nc3cccnc3s2)CC1)N1CCN(c2ncccn2)CC1 5.79%
Cc1ccc(C(=O)N2CCN3Cc4ccccc4N(C)CC3C2)cc1 (stereo unspecified) -155%
CC(C)(C)CN1CC[C@H](c2nnc(-c3cccnc3)o2)C1 -3.12%
Cc1c(NC(=O)c2ccc(C(C)(C)C)cc2)c(-n2cnnc2)nn1C -0.768%
N#Cc1cnc2ccccc2c1N1CCC(C(=O)N2CCCCC2)CC1 -2%
Cn1cc(N2CCC3(CCN(C(=O)c4ccc(F)cc4)CC3)C2=O)cn1 0.646%
COc1cc(Cl)c(NC(=O)c2cc(-c3ccccn3)n[nH]2)c(OC)c1 8.97%
CCc1ccc(C2CN3C(=O)CN(CCN4CCOCC4)C(=O)[C@]3(C)c3[nH]c4ccccc4c32)cc1 (stereo partly specified) 7.01%
CCC(=O)c1c(-c2ccc(F)cc2)c2c3n(c(-c4ccc(Cl)c(Cl)c4)cn13)CCCC2 3.03%
CCc1cnc(N2CC[C@@H]3CN(CC)S(=O)(=O)[C@@H]3CC2)nc1 1.62%
COc1cccc(CNC(=O)CN2C(=O)CCc3cc(Br)ccc32)c1 3.25%
O=C(NCCc1ccccc1)c1ccc2c(=O)n(Cc3ccco3)c(=O)n(Cc3cccc([N+](=O)[O-])c3)c2c1 23%
Cc1ccc(NC(=O)N2CCSc3ccccc32)cc1 -0.231%
O=C(Cc1ccccc1)Nc1ccc(-c2nc3cnccc3o2)c(O)c1 0.256%
O=C(Nc1ccc2c(c1)CCC2)N1CCc2c(nc(-c3ccccc3)[nH]c2=O)C1 -2.41%
CC(C)Cc1ncc(CCCN=C(N)N)[nH]c1=O -8.33%
COc1ccccc1C1CNCCN1Cc1cnc(N(C)C)nc1 (stereo unspecified) -0.867%
CSc1ncnc2c1sc1nc(-c3ccccc3)c3c(c12)CC(C)(C)OC3 2.83%
Cc1nccn1-c1cccc(C2CCCN(c3ncccn3)C2)n1 (stereo unspecified) -0.888%
COc1ccc(CN=C2NS(=O)(=O)C(c3ccc(F)cc3)=C2C)cc1OC -4.12%
O=C(Nc1ccc(F)cc1)c1cc(CN2CCOCC2)on1 1.96%
Oc1cccc2nc3c(O)cccc3nc12 28.5%
COc1ccccc1C(=O)NCC(c1ccc2c(c1)CCCN2C)N1CCCC1 (stereo unspecified) -73.4%
CC(C)(C)c1ccc(Oc2ccc(NC(=O)c3ccc4c(c3)CCO4)cn2)cc1 1.03%
Cc1nc(-c2cn(C(C)C)c3ncccc23)sc1C(=O)N1CCCC1 1.73%
Cc1ccc(NC(=O)CCc2nc(CSc3nnc(-c4ccco4)o3)no2)cc1C 1.67%
COCC(=O)N1CCN2C[C@H]1C(=O)NC[C@H]1O[C@@H](CC(=O)N[C@H]3C[C@@H](C2=O)N(Cc2ccc(OC(F)(F)F)cc2)C3)[C@H](O)[C@@H]1O -6.2%
COCC(=O)N1CCC(n2c(-c3ccccc3OC)nc3ccccc32)CC1 -2.92%
Cn1c(=O)c2c(-c3ccc(C(C)(C)C)cc3)n(-c3ccccc3Cl)cc2n(C)c1=O 3.67%
CC(=O)c1ccc(S(=O)(=O)Nc2cccc(-c3nc4cccnc4s3)c2C)cc1 0.0973%
Cc1noc(C2CN(Cc3nccs3)Cc3ccnn3C2)n1 (stereo unspecified) -2.68%

Reference: PubChem BioAssay AID1645859 (Buhrlage Lab, Dana-Farber Cancer Institute and Novartis …, 2021)
